Screening data deposited in PubChem by National Center for Advancing Translational Sciences (NCATS).
Compounds with a hit are over-represented: about 0.57% of the library has one in this group of screens.
12-hLO inh: qHTS Assay for Inhibitors of 12-hLO (12-human lipoxygenase); 0.12% of 150,000 active; purified 12-hLO, xylenol orange hydroperoxide absorbance; Potency, µM (top dose mostly 57.1 µM), most hits filed as inhibitors; Polyunsaturated fatty acid lipoxygenase ALOX12 (Homo sapiens), P18054; further: nearly all actives have a fitted effect of over 55% in size
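Hydroperoxide formation by human 12-lipoxygenase from 40 uM arachidonic acid was followed colorimetrically via ferric-xylenol orange complex, using the 573/405 nm absorbance ratio. Enzyme concentration was 150 nM, with 30 min reaction at room temperature.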
IMPase Li inh: qHTS Assay for Identifying the Cell-Membrane Permeable IMPase Inhibitors: Potentiation with Lithium; CHO-M1 cells, IP1 TR-FRET (IP-One), carbachol + lithium; Potency, µM (highest dose often 59.4 µM), most hits filed as inhibitors; 0.35% of 210,000 active; AID 1457, 2008;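 further: IP1 builds up when IMPase is blocked and the TR-FRET signal falls; nearly all actives have a fitted effect of over 50% in size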
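Concentration–response in CHO-M1 cells, lithium-potentiated; 30 min at 37C. IP1 detected by competitive TR-FRET after 10 min lysis at RT. Hill-fitted AC50.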
15-hLO-2 inh: qHTS Assay for Inhibitors of 15-hLO-2 (15-human lipoxygenase 2); AID 881, 2007; Potency, µM (series often up to 57.1 µM), usual class: inhibitors; purified 15hLO-2, xylenol orange hydroperoxide absorbance; Polyunsaturated fatty acid lipoxygenase ALOX15B (Homo sapiens), O15296; 0.56% of 110,000 active; further: nearly all actives have a fitted effect of over 60% in size
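Read-out: hydroperoxide product oxidises ferrous iron, measured as xylenol orange complex via the 573-to-405 nm absorbance ratio after 30 min. Reaction: 50 nM enzyme, 15 min compound preincubation, 45 uM arachidonic acid, 90 min RT, Hepes pH 7.5 with Triton X-100.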
IMPase cell inh: qHTS Assay for Identifying the Cell-Membrane Permeable IMPase Inhibitors | CHO-M1 cells, IP1 accumulation, HTRF TR-FRET ratio | inhibition (IP1 accumulation), % at 46.1 µM | 120,000 tested, under 10 active | AID 901, 2007; active means well fitted curve in the direction sought with a large enough effect in the signal ratio, not every such curve was filed as active; inconclusive means small, poorly fitted or top-dose-only effect, or a change in a side signal; inactive means no such curve, though single readings can be large or run the other way; the % refers to the signal ratio;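 further: cells stimulated with carbachol in lithium chloride buffer; higher means more IMPase inhibition seen as more IP1 and lower FRET ratio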
Target sequence (P97697 whole entry, looked up): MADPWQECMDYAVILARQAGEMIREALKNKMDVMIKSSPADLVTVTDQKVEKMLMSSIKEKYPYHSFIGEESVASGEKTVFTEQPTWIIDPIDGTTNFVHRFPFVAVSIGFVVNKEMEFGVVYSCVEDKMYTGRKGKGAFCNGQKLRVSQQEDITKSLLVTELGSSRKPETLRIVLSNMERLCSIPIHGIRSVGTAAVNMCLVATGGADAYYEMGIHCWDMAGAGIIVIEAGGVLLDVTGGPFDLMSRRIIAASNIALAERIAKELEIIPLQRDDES
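CHO-M1 cells (CHO stably expressing M1 receptor), compound up to 46 uM final, stimulated with carbachol (50 uM as added) in buffer with 50mM LiCl, pH 7.4, 30 min at 37C. Cytosolic IP1 read by TR-FRET; AC50 from Hill fits.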
Hits are given with their value; - = inactive; ? = inconclusive; . = not tested or not shown; [ ] = another dose, or the depositor's remark. Unless noted, the call rests on the fitted dose curve; in most records, active means well fitted curve in the direction sought with a large enough effect; inconclusive means small, poorly fitted or top-dose-only effect, or another doubt; inactive means no such curve, though single readings can be large; an effect the other way counts as inactive or inconclusive.

SMILES | 12-hLO inh | IMPase Li inh | 15-hLO-2 inh | IMPase cell inh
Cc1cc(NC(=O)CSc2nc3ccccc3c(=O)n2-c2ccccc2)no1 | - | 7.1µM | - | -
O=C(c1cccc(F)c1)N1CCC2(CC1)CCN(c1ccc(-c3ccccc3)cc1)CC2 | - | - | - | .
CSc1nncc(/C(C)=N\Nc2cccc(C)c2)n1 | - | - | 3.2µM | -
CCOc1ccc(NS(=O)(=O)c2ccc3[nH]cc(C(=O)N(CC)CC)c(=O)c3c2)cc1 | 15.8µM | - | - | -
CCCOc1ccc(C2NC(=S)NC(c3ccccc3)=C2C(=O)Nc2ccc(C)cc2)cc1OC (configuration not stated) | 14µM | - | . | -
COc1ccc(-c2nnc(SCC(=O)N3CCN(c4ccccc4)CC3)o2)cc1OC | - | - | . | .
CCOC(=O)c1cc(-c2cc3ccccc3o2)nc2c1c(=O)[nH]c(=O)n2CCOC | - | 10µM | ? | -
COc1cccc(C2/C(=C(\O)c3ccc(OC)c(OC)c3)C(=O)C(=O)N2c2cc(C)on2)c1 (configuration not stated) | - | 10µM | - | ?
CCCCC/C=C\C\C=C/C=C/C=C/[C@@H](SCC(N)C(=O)NCC(=O)O)[C@@H](O)CCCC(=O)O (some centres not stated) | - | - | . | .
CCOc1ccc(C(CC(=O)O)NC(=O)c2ccco2)cc1 (configuration not stated) | - | - | . | -
COc1ccc(NC(=O)c2cc(-c3ccco3)on2)cc1 | . | - | . | .
O=C=Nc1ccc(Cc2ccc(N=C=O)cc2)cc1 | - | - | - | .
O=C(c1ccc(F)cc1)N1CCN(c2ncccn2)CC1 | - | - | - | -
CCN(CC)CCCN1C(=O)C(O)=C(C(=O)c2cc3ccccc3o2)C1c1ccccn1 (configuration not stated) | - | 13µM | - | ?
Cc1ccc2nc(NC(=S)NC(=O)c3ccco3)sc2c1 | - | 12.6µM | . | .
Cc1cc(/C=N/NC(N)=S)c(C)n1-c1cccc(Cl)c1 | . | - | . | .
CCc1ccc(Cn2nnc(C(=O)Nc3ccc(OC)cc3OC)c2N)cc1 | - | - | - | -
N#Cc1c(-c2cccnc2)c2c([nH]c1=S)CCCC2 | - | . | 20µM | -
COc1cc([C@@H]2c3cc4c(cc3[C@@H](O[C@@H]3O[C@H]5CO[C@@H](C)O[C@@H]5[C@@H](O)[C@H]3O)[C@@H]3COC(=O)[C@@H]23)OCO4)cc(OC)c1O | - | - | - | -
CCOc1ccc(S(=O)(=O)N(CC(=O)N/N=C/c2ccc(-c3ccc([N+](=O)[O-])cc3)o2)c2ccccc2)cc1 | - | - | 12.6µM | -
CCOC(=O)CN1C(=O)S/C(=C/c2ccc(N3CCCCC3)o2)C1=O | - | - | - | -
C/C=C/C(=O)Nc1nnc(-c2ccccc2C)s1 | . | 10µM | . | .
COc1cccc(-c2cc3nc(-c4ccccc4)cc(N4CCC5(CC4)OCCO5)n3n2)c1 | - | 11µM | - | -
CN(Cc1ccco1)c1ccnc(-c2cccc(C#N)c2)n1 | . | - | - | .
CCOc1ccc(C2/C(=C(/O)c3ccc(OC)cc3)C(=O)C(=O)N2c2cc(C)on2)cc1OC (configuration not stated) | - | ? | - | -
SMILES | 12-hLO inh | IMPase Li inh | 15-hLO-2 inh | IMPase cell inh
CC(/C=C/C=C(C)/C=C/C(=O)O)=C\C=C\C=C(C)\C=C\C=C(C)\C=C\C(=O)O | - | - | ? | .
COc1ccc(OC)c(C2C(C(=O)c3sc(C)nc3C)=C(O)C(=O)N2CCN2CCOCC2)c1 (configuration not stated) | - | . | - | -
O=c1cc(-c2ccccc2O)oc2cc(O)ccc12 | - | - | - | .
CCCCCn1c(Sc2ncccn2)nc2c1c(=O)[nH]c(=O)n2C | - | - | . | -
COCCn1c(=NC(=O)c2nc3ccccc3s2)sc2cc(S(C)(=O)=O)ccc21 | - | 22µM | . | -
CCCOc1ccc(C(CC(=O)O)NC(=O)c2sc3ccccc3c2Cl)cc1 (configuration not stated) | . | 3.2µM | . | .
CC(C)Cc1nc2sc3c(=O)[nH]cnc3c2c2c1CCC2 | - | 10µM | . | .
COCCn1c(=O)c(-c2ccc(F)cc2)nc2cnc(Oc3ccccc3)nc21 | . | - | - | .
CCOC(=O)c1[nH]c(C)c(C(=O)OCC)c1C | - | - | - | -
COCCn1c(=O)c(CCc2ccccc2)nc2cnc(OCc3ccccc3)nc21 | . | - | - | .
O=C(COC(=O)c1cc(-c2ccccc2Cl)nc2ccccc12)Nc1ncc(C(F)(F)F)cc1Cl | - | 10µM | . | ?
CCOC(=O)c1c2ccc(OCC(=O)N/N=C/c3ccc(C)cc3)cc2n2ccccc12 | - | - | 15.8µM | -
Cc1cccc(C2NC(=O)c3c(sc4c3CCN(C)C4)N2)c1O (configuration not stated) | . | . | . | -
CC(C)c1cc(=O)oc2c3c4c(cc12)CCCN4CCC3 | - | - | - | -
CCOC(=O)c1sc(N)c(C(=O)Nc2ccc(C)cc2C)c1C | - | . | . | .
Cc1cccc(-n2c(=S)[nH]c3c(oc4ccccc43)c2=O)c1 | - | 8.9µM | . | .
Oc1ccc(-c2csc(-c3ccccc3)n2)cc1O | 13µM | - | 4µM | -
CC(C)(C)C(=O)[C@H]([C@@H](c1ccccc1)N1CCOCC1)N1CCOCC1 | -[11.4 µM] | . | -[11.4 µM] | .
O=C(O)c1c(Cl)c(Cl)c(Cl)c(Cl)c1-c1c2cc(I)c(=O)c(I)c-2oc2c(I)c(O)c(I)cc12 | ? | ? | 7.9µM | .
CN(Cc1ccccc1)C(=S)NC(=O)c1ccc(-c2ccccc2)cc1 | - | 10µM | . | -
Cc1ccccc1NC(=O)Cn1nnc(-c2ccc(N3CCOCC3)cc2)n1 | - | 10µM | - | -
O=C(CSc1ncccc1-c1nc2ccccc2[nH]1)N1CCN(c2ccccc2F)CC1 | - | 10µM | - | ?
Cc1ccc(S(=O)(=O)Nc2nc(C)c(NC(=O)OCCCl)s2)cc1 | - | - | - | -
Cc1ccc2[nH]c(=S)cc(C)c2c1 | - | ? | 12.6µM | -
